Compound activity deposited in PubChem BioAssay by National Center for Advancing Translational Sciences (NCATS).
PLK1 PBD block: qHTS for Inhibitors of PLK1-PDB (polo-like kinase 1 - polo-box domain): Primary Screen; Potency, µM, for the others: max response, negative = inhibition, usual class: inhibitors; Plk1 PBD binding of FITC phosphopeptide, fluorescence polarization; hit rate 2.8% among 360,000; note: potency is the fitted concentration of half-maximal effect; series mostly up to about 57 µM; % is set by controls: 0 for no effect and ±100 for the full control effect; nearly all actives have a fitted effect of over 65% in size
WRN helicase inh-1: qHTS for Inhibitors of WRN Helicase; Bifunctional 3'-5' exonuclease/ATP-dependent helicase WRN (Homo sapiens), Q14191; WRN helicase unwinding, fluorescent forked duplex, kinetic; Potency, µM (series often up to 114 µM), for inactives: at the top dose activity change, negative = inhibition, hits mostly inhibitors; hit rate 0.46% among 360,000; note: potency is the fitted concentration of half-maximal effect; % is set by controls: 0 for no effect and ±100 for the full control effect; nearly all actives have a fitted effect of over 55% in size
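Primary qHTS, 1536-well format. 20 nM WRN + compound, 15 min RT; start with 100 nM forked fluorophore/quencher duplex, 2 mM ATP (final); kinetic read ex 525/em 598 nm.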
FEN1 inhibitor: qHTS Assay for the Inhibitors of Human Flap endonuclease 1 (FEN1). P39748. Recombinant FEN1 flap cleavage, fluorescence, 15 min. Potency, µM (highest dose often 114 µM), for inactives: at the highest dose activity change, negative = inhibition, usual class: inhibitors. hit rate 0.35% among 390,000; note: potency is the fitted concentration of half-maximal effect; % is set by controls: 0 for no effect and ±100 for the full control effect; nearly all actives have a fitted effect of over 65% in size
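Potency values derive from four-parameter Hill fits of normalized qHTS data. The reaction used 10 nM FEN1 preincubated 15 min at room temperature with compound, then 50 nM DNA substrate, read at 0 and 15 min.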
PI5P4K alpha inh: qHTS for Inhibitors of phosphatidylinositol 5-phosphate 4-kinase (PI5P4K); Phosphatidylinositol 5-phosphate 4-kinase type-2 alpha (Homo sapiens), P48426; PI5P4Kalpha enzyme, ADP-Glo luminescence, 60 min; active compounds read low; max response, %; hit rate 1.2% among 330,000; AID 652105, 2013; active = max response of -50% or lower; inconclusive = between -30% and -50%; inactive = -30% or higher; note: value at the top dose of about 77 µM; % is set by controls: 0 for no effect and ±100 for the full control effect
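Luminescence from ADP-Glo served as readout of PI5P4Kalpha activity in a qHTS format. Reaction: enzyme, substrate, compound, ATP at 5 microM final, 60 min at RT.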
TCR act: Activators of T cell receptors: qHTS campaign; primary human leukocytes, anti-CD3, IL-2 HTRF, 48 h; Potency, µM (highest dose often 9.22 µM), for inactives: at the top dose activation of IL-2 secretion, actives largely listed as activators; 330,000 tested, under 10 active; AID 504894, 2011; note: % of control where 0% means no effect
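HTRF read-out of IL-2 secretion: europium cryptate donor excited at 320nm, d2 acceptor emission at 665nm. Cells were primary human leukocytes incubated 48 hr with compounds and a-CD3 beads, supplying TCR signal only.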
VDR inh: Inhibitors of the vitamin D receptor (VDR): qHTS; Vitamin D3 receptor (Homo sapiens), P11473; VDR-SRC2-3 peptide fluorescence polarization, 2 h; Potency, µM, for inactives: max response, negative = inhibition, usual class: inhibitors; hit rate 0.93% among 400,000; note: potency is the fitted concentration of half-maximal effect; % is set by controls: 0 for no effect and ±100 for the full control effect
Target sequence (P11473 whole entry, looked up): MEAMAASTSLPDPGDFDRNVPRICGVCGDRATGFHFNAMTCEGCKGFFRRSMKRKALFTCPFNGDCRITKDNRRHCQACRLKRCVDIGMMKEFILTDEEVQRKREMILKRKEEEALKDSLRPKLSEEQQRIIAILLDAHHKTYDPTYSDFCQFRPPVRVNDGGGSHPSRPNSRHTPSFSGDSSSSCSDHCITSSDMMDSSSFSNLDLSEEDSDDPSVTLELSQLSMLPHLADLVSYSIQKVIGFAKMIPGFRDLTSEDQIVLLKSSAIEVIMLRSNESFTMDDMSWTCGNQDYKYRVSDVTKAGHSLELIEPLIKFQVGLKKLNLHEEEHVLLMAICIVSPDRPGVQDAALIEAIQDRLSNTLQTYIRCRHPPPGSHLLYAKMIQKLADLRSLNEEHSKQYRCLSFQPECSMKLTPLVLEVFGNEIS
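The screen uses fluorescence polarization to detect compounds that interfere with recruitment of the SRC2-3 coactivator peptide to VDR; plates are read after 2 h at room temperature.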
USP1-UAF1 confirm: Inhibitors of USP1/UAF1: Hit Validation in Primary Assay; hit rate 50% among 50; shares compounds with VDR inh; Potency, µM (titrated, usually from 56.8 µM), inactives show at the top dose activity change, negative = inhibition, most hits filed as inhibitors; Ub-Rhodamine cleavage, fluorescence kinetic read
VDR confirm: qHTS for Inhibitors of the vitamin D receptor (VDR): Hit Validation in Primary Screen | hit rate 89% among 840 | VDR-coactivator inhibition assay, qHTS confirmation | shares compounds with VDR inh | AID 602199, 2012 | Potency, µM, usual class: inhibitors; note: potency is the fitted concentration of half-maximal effect
VDR FP fluor: qHTS for Inhibitors of the vitamin D receptor (VDR): Hit Validation using a Fluorescein Assay. shares compounds with VDR inh. VDR-coactivator binding, fluorescein fluorescence polarization. Potency, µM (series often up to 57.1 µM), for inactives: at the highest dose activity change, negative = inhibition, hits mostly inhibitors. hit rate 48% among 840. AID 602200, 2012; note: potency is the fitted concentration of half-maximal effect
VDR bla: qHTS for Inhibitors of the vitamin D receptor (VDR): Hit Validation using a Beta-Lactamase Assay; shares compounds with VDR inh; VDR beta-lactamase reporter cells, FRET ratio; cells co-treated with VDR agonist LG190178; Potency, µM (series often up to 46.1 µM), for inactives: top-dose activity change, negative = inhibition, most hits filed as inhibitors; hit rate 23% among 840; note: potency is the fitted concentration of half-maximal effect; % is set by controls: 0 for no effect and ±100 for the full control effect
VDR cytotox: qHTS for Inhibitors of the vitamin D receptor (VDR): Hit Validation using a Cytotoxicity Assay | shares compounds with VDR inh | cytotoxicity counter-screen, cell viability, qHTS | Potency, µM (series often up to 48.3 µM), for the others: at the top dose activity change, negative = cytotoxicity, hits mostly cytotoxic | hit rate 18% among 840 | AID 602204, 2012;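 note: potency is the fitted concentration of half-maximal effect; plate controls were DMSO for no effect and high-concentration cycloheximide for full effect; nearly all actives have a fitted effect of over 75% in size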
WRN helicase inh-2: qHTS for Inhibitors of WRN Helicase: Confirmatory Assay for Cherry-picked Compounds; shares compounds with WRN helicase inh-1; WRN helicase DNA unwinding, fluorescence kinetic; Potency, µM (highest dose often 57.1 µM), for inactives: at the top dose activity, negative = inhibition, actives largely listed as inhibitors; hit rate 63% among 610; note: potency is the fitted concentration of half-maximal effect; nearly all actives have a fitted effect of over 65% in size
TO DNA binding: qHTS for Inhibitors of WRN Helicase: Thiazole Orange DNA Binding Counterscreen. hit rate 10% among 610. thiazole orange DNA binding displacement, fluorescence. shares compounds with WRN helicase inh-1. Potency, µM (highest dose often 57.1 µM), inactives show top-dose activity change, negative = inhibition, hits mostly inhibitors;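 note: drop in dye fluorescence marks compound binding to DNA; potency is the fitted concentration of half-maximal effect; % is set by controls: 0 for no effect and ±100 for the full control effect; nearly all actives have a fitted effect of over 60% in size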
BLM counter: qHTS for Inhibitors of WRN Helicase: BLM Helicase Counterscreen for WRN Inhibitors; Recombinant BLM helicase DNA unwinding, red fluorescence; hit rate 60% among 610; shares compounds with WRN helicase inh-1; Potency, µM (highest dose often 57.1 µM), inactives show top-dose activity change, negative = inhibition, actives largely listed as inhibitors; note: potency is the fitted concentration of half-maximal effect; nearly all actives have a fitted effect of over 60% in size
Active calls of the source: *; ? = inconclusive; . = no result given; [ ] = another dose, or the depositor's remark. In the library only some 3.7% were active in any assay of this set; here they are far more common. Unless noted, calls come from the whole dose curve; as a rule, active = well fitted curve in the direction sought with a large enough effect; inconclusive = small, poorly fitted or top-dose-only effect, or another doubt; inactive = no such curve, though single readings can be large; an effect the other way counts as inactive or inconclusive.

SMILES	PLK1 PBD block	WRN helicase inh-1	FEN1 inhibitor	PI5P4K alpha inh	TCR act	VDR inh	VDR confirm	VDR FP fluor	VDR bla	VDR cytotox	others
ClCCN(CCCl)c1ccc(/C=C/c2ccnc3ccccc23)cc1	.	.	-9%	.	.	.	.	.	.	.
NC(Cc1cc(O)c(O)cc1O)C(=O)O (centres undefined)	.	.	3.2µM*	.	.	45µM*	.	.	.	.	USP1-UAF1 confirm=12µM*
O=C1NC(=O)N(c2ccccc2)C(=O)/C1=C\c1ccccc1[N+](=O)[O-]	?	?	3%	?	-8%	45µM*	21*	28µM*	24%	6%
O=C1NC(=O)C(=Cc2ccccc2OCCOc2ccc([N+](=O)[O-])cc2)C(=O)N1	6µM*	35µM*	?	?	-1%	45µM*	27*	10µM*	20%	?	WRN helicase inh-2=?;TO DNA binding=-16%;BLM counter=?
O=C(c1csnn1)N1CCC2(CC1)CN(Cc1ccncc1)C2	.	.	.	.	.	2%	.	.	.	.
CCN[C@]1(c2cccs2)CCCCC1=O	.	.	.	.	.	4%	.	.	.	.
COc1ccc(/C=C2/C(=O)NC(=S)N(C3CC3)C2=O)cc1CN1C(=O)c2ccccc2C1=O	2.7µM*	14µM*	-12%	-88*	8%[46.1 µM]	45µM*	11*	7.9µM*	28%	?
COc1cc(/C=C/[N+](=O)[O-])ccc1O	19µM*	-7%	?	-20	-10%	28µM*	30*	?	?	?
COC(=O)C1=Nc2ccccc2/C1=C\c1c(O)n(-c2ccc(Br)cc2)c(=O)[nH]c1=O	1.7µM*	50µM*	-14%	-102*	10%[46.1 µM]	79µM*	21*	?	30%	-9%
O=c1[nH]c(=S)[nH]c(O)c1CN1CCCCC1	-10%	9%	2%	3	-1%[46.1 µM]	-11%	.	.	.	.
C[C@@H]1Cc2c(Cl)cc(C(=O)N[C@@H](Cc3ccccc3)C(=O)O)c(O)c2C(=O)O1	.	.	.	.	.	0%	.	.	.	.
CN1CC[C@@]2(C)c3cc(O)ccc3N(C)C12 (some centres undefined)	.	.	10%	.	.	?	.	.	.	.
O=C1NC(=O)N(c2ccccc2)C(=O)/C1=C\c1ccc2c3c(cccc13)CC2	.	.	.	.	-6%[46.1 µM]	.	.	.	.	.
O=C1NC(=O)N(CCC2=CCCCC2)C(=O)/C1=C\c1cccs1	1.1µM*	?	?	?	-7%[46.1 µM]	45µM*	8.4*	?	4%	-28%
O=C(Cc1ccc(Br)cc1)N1CCN(Cc2ccccc2)CC1	-10%	0%	-14%	2	1%	?	.	.	.	.
Cc1ccccc1N1C(=O)NC(=O)/C(=C\c2ccc3c(c2)CCCN3Cc2ccccc2)C1=O	?	13µM*	-36%	-65*	0%[46.1 µM]	40µM*	12*	200%	38%	12%	WRN helicase inh-2=?;TO DNA binding=7%;BLM counter=24µM*
COc1ccc2[nH]cc(C3=CCNCC3)c2c1	.	.	.	.	.	-1%	.	.	.	.	USP1-UAF1 confirm=53µM*
CC/C=C\C/C=C\C/C=C\C/C=C\C/C=C\CCCC(=O)NCCO	.	.	.	.	.	-5%	.	.	.	.
CCOc1cc(C=O)ccc1O	1%	-10%	-1%	1	-40%	5%	.	.	.	.
CCCCC/C=C\C/C=C\C/C=C\C/C=C\CCCC(=O)NCCCl	.	.	.	.	.	27%	.	.	.	.
CCOC(=O)[C@]12Cc3cc(OC)ccc3[C@H]1N(Cc1ccccc1)C(=O)c1ccccc12	-13%	-6%	-23%	-1	-5%	-23%	.	.	.	.
CCOC(=O)C1CCN(/C=C2/C(=O)NC(=O)N(c3ccc(OCC)cc3)C2=O)CC1	-13%	1%	9%	.	-1%	3%	.	.	.	.
O=C1NC(=O)N(CCc2ccc(F)cc2)C(=O)/C1=C/c1cccs1	1.1µM*	32µM*	-19%	-74*	6%	18µM*	9.5*	?	19%	7%
